Experimental data as given in PubChem BioAssay AID1259374 (The Scripps Research Institute Molecular Screening Center, 2018).
Hit rate of the full screen: of about 650,000 compounds, about 5,900 (0.91%) were called active. Rule as the data show it: active = inhibition above about 50%; inactive = the rest. The full list was thinned out, with actives kept by preference.

target: Microphthalmia-associated transcription factor (Homo sapiens) (UniProt O75030); assay: MITF inhibitors, primary screen, biochemical, AlphaScreen, human (AID 1259374); conditions: AlphaScreen MITF homodimerization, bead proximity signal; at 2.6 µM; hits give high values;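 also: 0% = vehicle wells with protein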
Sequence (O75030 whole entry, looked up): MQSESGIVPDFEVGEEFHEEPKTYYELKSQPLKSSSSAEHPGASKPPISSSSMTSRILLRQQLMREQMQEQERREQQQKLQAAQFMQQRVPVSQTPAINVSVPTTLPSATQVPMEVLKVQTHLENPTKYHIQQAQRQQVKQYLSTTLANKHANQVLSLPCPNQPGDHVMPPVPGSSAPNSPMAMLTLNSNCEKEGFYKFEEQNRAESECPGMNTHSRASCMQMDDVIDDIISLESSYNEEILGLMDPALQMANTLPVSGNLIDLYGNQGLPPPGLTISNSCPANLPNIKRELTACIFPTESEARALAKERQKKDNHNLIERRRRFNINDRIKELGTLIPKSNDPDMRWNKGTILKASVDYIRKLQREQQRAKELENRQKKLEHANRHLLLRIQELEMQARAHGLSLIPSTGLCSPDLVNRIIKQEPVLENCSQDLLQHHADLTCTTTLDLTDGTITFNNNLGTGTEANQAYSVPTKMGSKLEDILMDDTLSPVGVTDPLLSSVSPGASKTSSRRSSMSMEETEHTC

| Structure (SMILES) | inhibition |
| --- | --- |
| COc1ccc(CNc2ccc3ncc(-c4cccc(O)c4)n3n2)cc1 | -19% (inactive) |
| CCN(Cc1ccccc1)Cc1ccc([N+](=O)[O-])cc1 | 60% (active) |
| CC(C)(C)NC(=O)N1CCN(c2cc(N3CCCC3)ncn2)CC1 | 5.52% (inactive) |
| O=C(OCCN=C1NS(=O)(=O)c2ccccc21)c1ccc([N+](=O)[O-])cc1 | -14% (inactive) |
| COc1cccc(C(=O)NC(c2cccc([N+](=O)[O-])c2)c2cc(Cl)c3cccnc3c2O)c1 (stereo not drawn) | 4.72% (inactive) |
| CCCn1c(C)cc(-c2csc(NC(=O)Cc3ccsc3)n2)c1C | 73.1% (active) |
| COc1ccc(CNCC2CN(CC(C)C)CCO2)cc1 (stereo not drawn) | 54.3% (active) |
| CCc1ccc(OCCCCn2ccnc2)cc1 | 62.2% (active) |
| N#Cc1ccc(NC(=O)c2ccccc2C(=O)O)cc1 | 4.7% (inactive) |
| O=C1O/C(=C(\c2cccc3ccccc23)[N+](=O)[O-])c2ccccc21 | 7.98% (inactive) |
| CCN(CC)CCNC(=O)c1sc2ncn(Cc3ccccc3F)c(=O)c2c1C | -7.31% (inactive) |
| O=C(CSc1nnc2ncccn12)N1CCN(c2ccccc2F)CC1 | -5.77% (inactive) |
| Cc1ccc(NC(=O)Nc2nnc(CC(=O)Nc3ccccc3C)s2)cc1C | 17.1% (inactive) |
| NC(=O)N/N=C1\CCCCC1c1ccccc1 (stereo not drawn) | -1.85% (inactive) |
| O=C(c1cccnc1N1CCC(Cc2ccccc2)CC1)N1CCCCC1 | 11.1% (inactive) |
| O=C(/C=C/c1ccc([N+](=O)[O-])cc1)NCCSC1CCCCC1 | 27.9% (inactive) |
| COc1cc2nc(CN3CCN(c4ccccc4OC)CC3)[nH]c(=O)c2cc1OC | 4.45% (inactive) |
| O=C1C(=O)N(Cc2cccnc2)C(c2cccnc2)/C1=C(/O)c1ccccc1 (stereo not drawn) | 5.16% (inactive) |
| COc1cc([N+](=O)[O-])ccc1NC(=O)/C=C/c1ccc(F)cc1 | 0.43% (inactive) |
| CN(Cc1ccccc1)C(=O)Cc1c(C(=O)O)n(C)c2ccccc12 | 12.8% (inactive) |
| COc1ccccc1N1C(=O)NC(=O)/C(=C/c2cc(OC)c(O)c([N+](=O)[O-])c2)C1=O | -6.01% (inactive) |

| Structure (SMILES) | inhibition |
| --- | --- |
| CCc1ccc(N=c2oc3c(C)ncc(CO)c3cc2C(N)=S)cc1 | 3.64% (inactive) |
| CCNc1cc(Nc2ccccc2)c2c3c(onc13)-c1ccccc1C2=O | 15.1% (inactive) |
| COc1ccccc1/C=C(/C#N)c1nc2ccccc2[nH]1 | 11.1% (inactive) |
| CC1=C(C#N)C(=O)NC(=O)/C1=C\c1ccc(-c2ccc(Cl)c(C(=O)O)c2)o1 | 77.7% (active) |
| Cc1ccc(Cl)c(OCCn2cnc3ccccc3c2=O)c1 | 10.1% (inactive) |
| Cc1c(Cl)cccc1NC(=O)c1cc(S(=O)(=O)N2CCC(C)CC2)ccc1F | 1.77% (inactive) |
| O=c1nc(/C=C/c2cc(Cl)cc(Cl)c2OCc2ccccc2F)cc(C(F)(F)F)[nH]1 | -1.22% (inactive) |
| CCc1ccccc1NC(=O)c1cc2nc(-c3cccs3)cc(C(F)(F)F)n2n1 | 23.3% (inactive) |
| CCOC(=O)c1cc2cccnc2nc1C | 12.4% (inactive) |
| COc1ccc(NC(=O)Cn2nnc(C(=O)Nc3cc(Cl)ccc3OC)c2N)cc1 | -3.11% (inactive) |
| CC(=O)N1CCN(Cc2ccc3c(c2)CN(C(=O)c2cccc(N(C)C)c2)CCO3)CC1 | 1.41% (inactive) |
| COc1cccc(CCNC(=O)CC2C(=O)NCCN2Cc2cccc(C(F)(F)F)c2)c1 (stereo not drawn) | 10.1% (inactive) |
| COc1cccc(C(=O)NCCSc2ncc(-c3ccc(C)cc3)[nH]2)c1 | 8.31% (inactive) |
| c1ccc(-n2cc(CN3CCOCC3)c(-c3ccc4c(c3)OCCO4)n2)cc1 | 61.7% (active) |
| COc1cc([N+](=O)[O-])cc([N+](=O)[O-])c1NC(=O)N1CCOCC1 | 11.6% (inactive) |
| O=C(Cn1nnc2ccccc21)N/N=C/c1c(O)ccc2ccccc12 | 14.9% (inactive) |
| COC(=O)c1sc(NC(=O)c2ccccc2C)c(C#N)c1C | 58.6% (active) |
| COc1cc(CN2CCN(Cc3ccc(C)cc3)CC2)c([N+](=O)[O-])cc1OC | 80.6% (active) |
| COc1cc(CN2CCN(c3ccccn3)CC2)cc(OC)c1O | 19.3% (inactive) |
| COc1ccc(OC(=O)c2cccc(C(=O)OC(C)C)n2)cc1 | 7.42% (inactive) |
| COc1cc2nc(-c3cccc(C(C)=O)c3)nc(Nc3ccc(N4CCOCC4)cc3)c2cc1OC | 1.79% (inactive) |

| Structure (SMILES) | inhibition |
| --- | --- |
| CCOc1ccc(OCCCCNCCO)cc1 | 63.6% (active) |
| O=C1c2ccccc2C(O)N1Cc1ccccc1 (stereo not drawn) | 3.72% (inactive) |
| COc1ccc(CN2CCCC(C(=O)N3CCCCC3)C2)cc1 (stereo not drawn) | 57.8% (active) |
| Cc1cc(NC(=O)Cc2ccccc2)n(-c2nc(C)c(C)c(=O)[nH]2)n1 | 24.5% (inactive) |
| O=C1C(=O)N(Cc2cccnc2)C(c2ccncc2)/C1=C(\O)c1ccccc1 (stereo not drawn) | 11.9% (inactive) |
| COc1ccc(C(=O)NCCN2CCN(c3nc4c(C)c(C)ccc4s3)CC2)cc1 | 61.8% (active) |
| CN(C)CCCNC(=O)C(=O)Nc1ccccc1F | -6.25% (inactive) |
| O=C(N/N=C/c1ccncc1)c1cnn(-c2ccccc2)c1C(F)(F)F | -19.6% (inactive) |
| N#CCSc1nc2[nH]ncc2c(=O)n1-c1cccc(C(F)(F)F)c1 | 1.44% (inactive) |
| N/C(=N\OC(=O)c1cccc(F)c1)c1ccc(Cl)cc1 | 17.5% (inactive) |
| COc1ccc(C(=O)Oc2ccc3c(c2)C(C)=CC(C)(C)N3C(=O)c2ccc(OC)cc2)cc1 | 8.97% (inactive) |
| CCOc1cccc(C(=O)Nc2ccc3oc(-c4ccc(Cl)c(Cl)c4)nc3c2)c1 | 4.15% (inactive) |
| Oc1c(CN2CCCC2)cc(COCc2ccccc2)c2cccnc12 | 74.4% (active) |
| O=S(=O)(/C=C/c1ccccc1)N1CCN(CCc2ccncc2)CC1 | 3.78% (inactive) |
| CC(C)C(Nc1nc(N2CCC[C@H]2C(=O)O)ccc1[N+](=O)[O-])C(=O)O (stereo partly drawn) | 4.19% (inactive) |
| CCCOc1ccc(C2C(=O)N(C3CCCCCC3)CC(=O)N2CC2COc3ccccc3O2)cc1OC (stereo not drawn) | 14.9% (inactive) |
| COCCOC(=O)c1sc(=S)n(CCOC)c1N | -3.44% (inactive) |
| Cc1nn(-c2ccccn2)c2c1C(=O)/C(=C\Nc1cccc([N+](=O)[O-])c1)CC2 | -6.22% (inactive) |
| CCCC(=O)NC(c1ccccc1OC)c1cc([N+](=O)[O-])c2cccnc2c1O (stereo not drawn) | 56.2% (active) |
| O=C1NC2(CCCCC2)N(C(=O)c2ccc(Cl)cc2)C2=C1CCCC2 | 9.62% (inactive) |
| Cc1cc(C)c(NC(=O)CNC(C)(C)C)c(C)c1 | -3.53% (inactive) |
